Measurements reported in PubChem BioAssay.
Activity calls are given as the source filed them.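 Rule for the calls, unless noted: active = fluorescence slope after compound addition differing from the mean of all screened samples at 99.7% confidence, in either direction; inactive = the rest.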

Key:
[1] = inhibitors of TNFa-induced NFkB p65 translocation, primary screen, imaging, HUVEC, MLSMR starter and 10KST1 sets (AID 438;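 active = inhibition above 20% together with a positive visual image hit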;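 note: compound added about 3h40 before a 20 min TNFalpha stimulation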;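 for inhibition: signal is the nuclear over cytoplasmic p65 intensity ratio per well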); conditions: HUVEC TNFa-induced p65 nuclear translocation; cell count: measured here: nuclei count (cytotoxicity indicator), at 2.08 µM; inhibition: at 2 µM, stronger effect = higher value, 0% TNFa-plus-vehicle, 100% no-TNFa wells
[2] = inhibitors of mutant huntingtin aggregation, primary screen, imaging, exon1htt(103Q)mCFP cells, high-content imaging (AID 483;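 active = visual image review flags a hit and inhibition of aggregation exceeds 20%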;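 note: compound exposure lasted 3 days before fixation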;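 for nuclei count: percent of the per-plate median nuclei count of sample wells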); conditions: exon1htt(103Q)mCFP cell line, aggregate imaging, at 2 µM; inhibition of aggregation: stronger effect = higher value; nuclei count: measured here: cell count, toxicity
[3] = inhibitors of E-selectin induction by TNFa, primary screen, imaging, HUVEC, immunofluorescence, MLSMR starter and 10KST1 sets (AID 487;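 active = visually confirmed hit in the image check and inhibition above 20%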;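 for inhibition: signal is fraction of cell area covered by stained E-selectin grains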;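 for nuclei count: 100% = median nuclei count of all wells on the same plate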); conditions: HUVEC TNFalpha-induced E-selectin immunofluorescence imaging, at 2 µM; inhibition: stronger effect = higher value; nuclei count: measured here: cell number, toxicity
[4] = biological target: Voltage-gated potassium channel subunit beta-2 (Rattus norvegicus) (UniProt P62483); assay: KvBeta enzyme negative modulators, primary screen, biochemical, NADPH fluorescence (AID 622;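 active = fluorescence slope higher than the sample average by over 3 SD, cut at about -0.22 in these data, passing the limit was not always enough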;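 note: slope of raw intensity against log time taken from 70 to 1610 s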); conditions: recombinant KvBeta, 4-cyanobenzaldehyde reduction, at 10 µM, stronger effect = higher value
Sequence of Voltage-gated potassium channel subunit beta-2 (Rattus norvegicus) (P62483 whole entry, looked up): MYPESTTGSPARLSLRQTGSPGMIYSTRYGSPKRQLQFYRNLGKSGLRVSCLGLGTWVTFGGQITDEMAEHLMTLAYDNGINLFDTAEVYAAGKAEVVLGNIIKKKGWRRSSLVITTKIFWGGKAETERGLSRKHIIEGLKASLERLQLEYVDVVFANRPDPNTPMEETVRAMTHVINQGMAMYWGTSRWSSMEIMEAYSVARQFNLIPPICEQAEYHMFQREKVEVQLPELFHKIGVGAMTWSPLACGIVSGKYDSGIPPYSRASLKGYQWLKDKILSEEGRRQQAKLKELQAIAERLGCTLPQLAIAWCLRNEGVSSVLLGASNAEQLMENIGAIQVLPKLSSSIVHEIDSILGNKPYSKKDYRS

[5] = biological target: Voltage-gated potassium channel subunit beta-2 (Rattus norvegicus) (UniProt P62483); assay: KvBeta positive modulators, primary screen, biochemical, NADPH fluorescence (AID 623;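 active = NADPH fluorescence slope more negative than the mean of all samples by about 3 SD, 99.7% confidence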;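 note: fluorescence intensity change per second fitted from 20 to 320 s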); conditions: Recombinant KvBeta, NADPH fluorescence decrease slope, 10 min; at 10 µM; stronger effect = lower value
[6] = biological target: Alpha-2C adrenergic receptor (Homo sapiens) (UniProt P18825); assay: modulators of alpha2C/GIRK thallium flux, primary screen, cell-based, HEK293 alpha2C/GIRK1/2 (AID 624); conditions: thallium flux BTC fluorescence, at 10 µM, actives lie on both sides;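 note: slope of fluorescence ratio to pre-addition baseline per second over 15 to 24 s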
Sequence of Alpha-2C adrenergic receptor (Homo sapiens) (P18825 whole entry, looked up): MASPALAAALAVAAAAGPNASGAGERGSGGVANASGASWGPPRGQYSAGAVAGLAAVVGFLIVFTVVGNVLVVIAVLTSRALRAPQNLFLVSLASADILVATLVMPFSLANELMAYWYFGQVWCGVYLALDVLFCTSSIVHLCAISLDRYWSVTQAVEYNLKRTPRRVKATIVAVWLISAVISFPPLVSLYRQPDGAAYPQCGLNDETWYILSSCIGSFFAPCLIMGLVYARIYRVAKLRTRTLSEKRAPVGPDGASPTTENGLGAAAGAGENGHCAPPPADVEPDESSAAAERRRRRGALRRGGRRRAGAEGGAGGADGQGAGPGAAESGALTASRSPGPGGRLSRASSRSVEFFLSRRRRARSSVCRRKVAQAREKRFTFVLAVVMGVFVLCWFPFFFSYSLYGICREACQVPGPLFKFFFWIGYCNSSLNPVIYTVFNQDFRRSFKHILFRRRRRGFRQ

[7] = inhibitors of Sendai virus-induced IRF3 signaling, primary screen, TLR/RLR signaling modifier project, cell-based, Sendai virus stimulus, luciferase, 10K MLSCN set (AID 602276;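 active = inhibition at or above 50% at 10 µM; inactive = inhibition below 50%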;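 note: firefly luciferase from ISG56 promoter only with Renilla not read in this screen; 0% = Sendai virus plus DMSO and 100% = medium plus DMSO without virus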); conditions: HEK293 RL24 IRF3 luciferase reporter, at 10 µM, stronger effect = higher value
[8] = inhibitors of poly I:C-induced TLR3 signaling, primary screen, cell-based, poly I:C stimulus, luciferase, 10K MLSCN set (AID 602277;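 active = inhibition of the reporter signal at or above 50%; inactive = inhibition below 50%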); conditions: HEK293-TLR3 RL24 IRF3 luciferase reporter, at 10 µM, stronger effect = higher value

Compound	cell count [1]	inhibition [1]	inhibition of aggregation [2]	nuclei count [2]	inhibition [3]	nuclei count [3]	fluorescence slope [4]	NADPH fluorescence slope [5]	slope [6]	inhibition [7]	inhibition [8]
O=C(CCNS(=O)(=O)c1cccc2nsnc12)NCc1cccs1	623	-21% (inactive)	-17.4% (inactive)	101%	-34.5% (inactive)	118%	-0.508 (inactive)	-0.000109 (inactive)	0.00523 (inactive)	17.1% (inactive)	19% (inactive)
CC(C)C(c1nnnn1C1CCCC1)N1CCCc2ccccc21 (centres undefined)	706	-6.9% (inactive)	5.4% (inactive)	95.4%	-47.1% (inactive)	107%	-0.423 (inactive)	-7.3e-05 (inactive)	0.00444 (inactive)	-17.8% (inactive)	-6.74% (inactive)
CCS(=O)(=O)N1CCCC(c2nc(-c3cccc(OC)c3)no2)C1 (centres undefined)	730	-52% (inactive)	-9.9% (inactive)	92.1%	-66.1% (inactive)	104%	-0.535 (inactive)	1.2e-05 (inactive)	0.00638 (inactive)	-28.7% (inactive)	-59.2% (inactive)
CNC(=O)c1ccsc1NC(=O)CN1C(=O)CCC1=O	469	-5.4% (inactive)	10.7% (inactive)	90.3%	4.8% (inactive)	113%	-0.451 (inactive)	-5.2e-05 (inactive)	0.00494 (inactive)	6.37% (inactive)	28.8% (inactive)
O=C(CSc1nnnn1-c1ccc(Cl)cc1)NC(=O)Nc1ccc2c(c1)OCCO2	336	5.6% (inactive)	19.6% (inactive)	84.7%	-86.5% (inactive)	120%	-0.429 (inactive)	-3.6e-05 (inactive)	0.00808 (inactive)	-24.8% (inactive)	-57% (inactive)
COc1ccccc1C(=O)n1nc(-c2ccc(Cl)cc2)nc1N	330	-1.2% (inactive)	-3.1% (inactive)	104%	-17.2% (inactive)	113%	-0.426 (inactive)	1.8e-05 (inactive)	0.00385 (inactive)	2.38% (inactive)	9.48% (inactive)
COc1cc(NC(=O)C2C3C=CC(C3)C2C(=O)O)c(OC)cc1Cl (centres undefined)	406	0.8% (inactive)	-31% (inactive)	98.6%	19.6% (inactive)	90%	-0.49 (inactive)	-6.5e-06 (inactive)	0.00705 (inactive)	-7.81% (inactive)	20.2% (inactive)
N#Cc1ccccc1NC(=O)CSc1nnc(-c2ccccc2)n1-c1ccccc1	556	-25.3% (inactive)	-20.9% (inactive)	99.9%	-1.6% (inactive)	83.7%	-0.603 (inactive)	-1.9e-05 (inactive)	0.00673 (inactive)	1.9% (inactive)	24.8% (inactive)
CCC(C)(C)n1nnnc1C(c1ccncc1)N1CCN(c2cccc(OC)c2)CC1 (centres undefined)	410	1% (inactive)	-2.6% (inactive)	95.6%	-31.9% (inactive)	98.8%	-0.629 (inactive)	-2e-05 (inactive)	0.00376 (inactive)	23.4% (inactive)	28.6% (inactive)
O=C1CC(Cc2ccccc2)C(=O)N1CCCn1ccnc1 (centres undefined)	429	-4.9% (inactive)	10.8% (inactive)	100%	36.4% (inactive)	102%	-0.346 (inactive)	-6e-05 (inactive)	0.00527 (inactive)	17.7% (inactive)	25% (inactive)
CCC1CCCCN1C(=O)CSc1nnc(-c2ccco2)o1 (centres undefined)	368	4.2% (inactive)	-17.6% (inactive)	100%	-80.6% (inactive)	104%	-0.487 (inactive)	-7.3e-05 (inactive)	0.00444 (inactive)	-35.7% (inactive)	-88.3% (inactive)
CCC(Oc1ccccc1)C(=O)Nc1ccccc1OC (centres undefined)	352	9.2% (inactive)	-9.3% (inactive)	106%	-33.3% (inactive)	109%	-0.487 (inactive)	-1.9e-05 (inactive)	0.00497 (inactive)	0.598% (inactive)	19.3% (inactive)
CC(C)(C)C(=O)Cn1c[n+](N)cn1	545	-9.5% (inactive)	-3.6% (inactive)	118%	18.1% (inactive)	105%	-0.62 (inactive)	-3.8e-05 (inactive)	0.00385 (inactive)	18.9% (inactive)	26.2% (inactive)
O=C(C1CCCN(S(=O)(=O)c2cnc[nH]2)C1)N1CCN(c2ccc(Cl)cc2)CC1 (centres undefined)	566	8% (inactive)	-31.8% (inactive)	103%	-71.3% (inactive)	123%	-0.523 (inactive)	3.4e-05 (inactive)	0.00672 (inactive)	-6.86% (inactive)	0.571% (inactive)
